# TTR transcr act: TTR transcription activators in neuroblastoma reporter cells, primary screen, cell-based, luminescence, SH-SY5Y, TTR promoter Gaussia luciferase. activation, % at 16.7 µM. 100% = recombinant luciferase protein wells. hit rate 1.3% among 92,000. AID 1117267, 2014;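 active = activation above the mean of all tested compounds plus 3 SD, cut at about 9.5% in these data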;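 also: cells exposed to compounds for one day before reading; 0% = median of all test compound wells on the plate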
# TTR inh HuH7: TTR promoter reporter inhibitors in hepatoma cells, counter-screen for TTR transcription activator project, cell-based, luminescence, HuH7 hepatoma; inhibition, % at 16.7 µM; shares compounds with TTR transcr act; hit rate 4% among 1,100; HuH7 TTR promoter-Gaussia luciferase reporter; AID 1117279, 2014;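 active = average inhibition above the solvent-only control wells' mean plus 3 SD, cut at about 15% in these data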;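 also: 0% = cells with DMSO only and 100% = cells with inhibitor control FD; inhibitors lower well luminescence so higher value means more inhibition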
# TTR up confirm: TTR transcription activators, retest, confirmation, cell-based, luminescence, SH-SY5Y, triplicate; shares compounds with TTR transcr act; SHSY5Y TTR promoter Gaussia luciferase; 100% = purified Lucia enzyme wells, no cells; activation, % at 16.7 µM; AID 1117280, 2014; 1,100 tested, under 10 active;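 active = mean activation above a set limit taken from the earlier primary screen, cut at about 11% in these data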;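 also: 0% = DMSO-treated cells and 100% = recombinant Lucia luciferase without cells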
# Starred values were filed as active, the others as inactive. Shown is part of a subset that was picked to be rich in hits.
SMILES,TTR transcr act,others
Cc1ccc(C2CC(c3ccccc3)=NN2C(=S)Nc2ccccc2)o1 (stereo not given),11*,TTR inh HuH7=25*;TTR up confirm=0
COc1ccc(NC(=S)N(Cc2cccc(Br)c2)CC2CCC(C(=O)O)CC2)cc1 (stereo not given),43*,TTR inh HuH7=-21;TTR up confirm=-1
O=C(CCN1CCOCC1)c1ccccc1,-2,
CCCCNC(=O)O[C@H]1CC[C@@]23CCCN2C(=O)CCC[C@H]3C1,2,
COC(=O)[C@]12CCCCC=C1N(Cc1ccc(OC)cc1)C(=O)[C@@H]2CC(=O)N1CCN(C(=O)c2ccco2)CC1,3,
Cc1ccc2cccc(S(=O)(=O)Nc3ccc4c(c3)OCO4)c2n1,14*,TTR inh HuH7=-19;TTR up confirm=2
C[C@H]1[C@@H](OC(=O)NC2CCCCC2)CC[C@@]23CCCN2C(=O)CCC[C@@H]13,1,
COCC(=O)N(C)c1nnc(-c2cnc(C)cn2)s1,9.7*,TTR inh HuH7=-8;TTR up confirm=-1
CC(c1ccccc1)N1CC[C@H]2C=CC[C@@H](C(=O)Nc3cccc(Cl)c3)[C@H]2C1=O (stereo not given in full),-1,
CC1(C)OC2OC(C3COC(=O)O3)C(OC(=O)c3ccccc3)C2O1 (stereo not given),25*,TTR inh HuH7=-7;TTR up confirm=-1
O=C(Cc1ccc(F)cc1)NC1CCSC1=O (stereo not given),2,
COC(CNC(=O)[C@H](Cc1ccccc1)NC(C)(C)C(=O)NC1CCCCC1)OC,-2,
CCc1nnc(NC(=O)CSc2nnc(-c3ccccc3O)n2CC)s1,22*,TTR inh HuH7=-14;TTR up confirm=1
Cc1ccc(C)c(NC(=S)N2CCC(NC(=O)c3ccccc3)CC2)c1,-1,
COc1cc(Cl)c(CN2CCC(CCC(=O)NC3CC3)CC2)cc1OC,1,
CCn1c(C)nc2cc(C(=O)N3N=C(CCOC)CC3(O)C(F)(F)F)ccc21 (stereo not given),2,
COc1ccccc1CCNC(=O)CSc1nnc2ccc(-c3ccncc3)nn12,1,
COCCCNC(=O)c1ccc(Cn2c(=O)c3ccccc3n(Cc3ccc([N+](=O)[O-])cc3)c2=O)cc1,0,
COc1ccc(-c2[nH]c(-c3ccc(SC)cc3)nc2SCC(=O)Nc2nccs2)cc1,-1,
CC(C)C[C@H]1CNC(=O)C(=O)N1C[C@H](C)NC(=O)Cc1ccccc1,15*,TTR inh HuH7=0;TTR up confirm=0
COC(=O)c1cc(NC(=O)c2cc(-c3ccc(C(F)(F)F)cc3)oc2C(F)(F)F)ccc1N1CCOCC1,-1,
COC[C@H]1CCCN1c1ccc2c(c1)O[C@H](C)CCN(C1CC1)S2(=O)=O,0,
CC(C)NC(=O)C1CCN(C2CCN(C(=O)c3scc4c3CCCC4)CC2)CC1,-1,
Cc1ccc2c(n1)sc1c(-c3ccccc3)c(C#N)c(N)nc12,0,
Nc1ncnc2c1ncn2[C@H]1C[C@H](O)[C@@H](CO)O1,9,
SMILES,TTR transcr act,others
COc1ccc(NC(=O)CSCC(=O)Nc2ccc(S(=O)(=O)N3CCCC3)cc2)cc1,0,
O=C1C[C@H](c2ccc3ccccc3c2)N=C2N1/C(=C\c1ccccc1)[C@@H](c1ccccc1C(F)(F)F)N2Cc1ccc2c(c1)OCO2,0,
O=C(CNS(=O)(=O)c1ccc(C(=O)N2CCOCC2)cc1)N1CCOCC1,1,
CCCCNC(=O)O[C@H]1CC[C@@]23CCCN2C(=O)CCC[C@H]3[C@H]1CCC,3,
CCN(C(=O)CSc1ccc2ccccc2c1)C1CCS(=O)(=O)C1 (stereo not given),2,
O=C(C[n+]1ccccc1)Nc1ccccc1,0,
C=CC[C@@H](CC(=O)NCCO)C(=O)N[C@@H](C)COC(=O)[C@@H](CC=C)Cc1ccc(F)cc1,21*,TTR inh HuH7=-15;TTR up confirm=0
O=c1c2cc3cc4c(cc3nc2ncn1Cc1cccnc1)OCO4,18*,TTR inh HuH7=-10;TTR up confirm=2
CCCCc1ccc(NC(=S)N2CCN(C)CC2)cc1,7,
C[C@@H]1CN([C@H](C)CO)C(=O)CCCn2cc(nn2)CO[C@H]1CN(C)S(=O)(=O)c1ccc(Oc2ccccc2)cc1,17*,TTR inh HuH7=-5;TTR up confirm=-1
Cc1nc(SCC(=O)NCCc2ccc(Cl)cc2)nc(C)c1C,3,
Cn1nnnc1SCc1nc2ccccc2[nH]1,-1,
O=C(NNC(=O)c1cc(Cl)ccc1O)c1cccs1,3,
CCN(C[C@H]1N[C@@](Cc2ccccc2)(C(=O)OC)[C@H]2C(=O)N(Cc3ccccc3)C(=O)[C@@H]12)C(=O)COC,0,
CN(Cc1ccccc1Cl)C(=O)CNC(=O)C12CC3CC(CC(C3)C1)C2,2,
Cc1cc(C)n2nc(C(=O)OCC(=O)c3ccccc3)nc2n1,0,
C=CC[C@@H](CC(=O)N[C@H](CO)Cc1ccccc1)C(=O)N[C@@H](C)COC(=O)[C@@H](CC=C)Cc1ccc(F)cc1,-5,
CC(C)=CCC/C(C)=C/C[C@]12C[C@H](C(=O)O)N(C(=O)OC(C)(C)C)[C@@H]1N(C(=O)OC(C)(C)C)c1ccccc12,-2,
Cc1ccccc1NC(=O)O[C@H]1CC[C@@]23CCCN2C(=O)CCC[C@H]3[C@H]1C,0,
O=C(CSc1ncccc1C(=O)O)c1cccc(C(F)(F)F)c1,-1,
CC(=O)N[C@@H](C)CCc1ccc(Oc2ccc(OC(C)C)nc2)cc1,-2,
CCC(c1nnnn1Cc1ccco1)N(Cc1ccccc1OC)Cc1cc2cc(C)ccc2[nH]c1=O (stereo not given),7,
Cc1ccc(N(CC(=O)NCc2ccc(F)cc2)C(=O)c2csnn2)cc1C,11*,TTR inh HuH7=-16;TTR up confirm=0
O=C(Nc1cn(-c2ccccc2)nc1-c1ccc(Cl)cc1)c1ccccc1,0,
COC[C@@H]1CCCN1c1ccc2c(c1)O[C@@H]1CCN(C1)S2(=O)=O,1,
SMILES,TTR transcr act,others
CC(C)(C)OC(=O)N1CCc2onc(-c3ccccc3F)c2C1=O,-1,
C#CCOCCOCCOCCNc1nc(N2CCN(C(=O)[C@H](CC(N)=O)n3cc([C@@H](N)CC(N)=O)nn3)CC2)nc(N2CCN(C(=O)[C@H](CC(N)=O)n3cc([C@@H](N)CC(N)=O)nn3)CC2)n1,14*,TTR inh HuH7=-4;TTR up confirm=0
COc1ccc(C(=O)C2CCCN(C(=O)c3ccccc3C(C)=O)C2)cc1F (stereo not given),-1,
COc1ccc(-c2cc3c(c4c2ccn4C)C2CCC3C2)cc1 (stereo not given),-1,
C[C@@H]1CN([C@@H](C)CO)C(=O)CCCn2nncc2CO[C@@H]1CN(C)C(=O)c1ccc(N2CCN(C)CC2)cc1,-1,
Cc1ccccc1C(=O)NCC(=O)c1ccccc1,2,
Cc1cc(C)c(C#N)c(SCc2ccc([N+](=O)[O-])cc2)n1,9,
Cc1cc(C)cc(NC(=O)OC2CC3CC2[C@H]2CCCCN2[C@H]3Cc2ccccc2)c1 (stereo not given in full),5,
C#CCOCCOCCOCCNc1nc(N2CCN(C(=O)[C@H](CCCN=C(N)N)n3cc(C(N)[C@@H](C)CC)nn3)CC2)nc(N2CCN(C(=O)[C@H](CCCCN)n3cc([C@@H](N)CC(N)=O)nn3)CC2)n1 (stereo not given in full),-2,
Cc1ccc(Nc2cc(=O)[nH]c(=O)[nH]2)cc1Cl,9.7*,TTR inh HuH7=-3;TTR up confirm=-1
CC1CCC(=O)N(CCC#N)CC1 (stereo not given),-2,
O=c1[nH]n(-c2ccc(Cl)cc2)c2ncccc12,14*,TTR inh HuH7=0;TTR up confirm=-1

# Screening results from PubChem BioAssay.
